Bioassay records from PubChem BioAssay.
In the library only some 3.7% were active in any assay of this set; here they are far more common.
Mtb UGM inh: inhibitors of M. tuberculosis UDP-galactopyranose mutase. purified UGM, fluorescence polarization probe displacement. AID 504406. P9WIQ1. actives 0.06% (n = 320,000). inhibition, % at 10 µM; in the data active means inhibition above about 10%, passing the limit was not always enough; inconclusive means no clear call, values can overlap the other calls
FadD28 binding: M. tuberculosis FadD28 bisubstrate binding inhibition. FadD28 bisubstrate probe binding, fluorescence polarization. inhibition, % at 12.5 µM. actives 0.22% (n = 360,000); in the data active means inhibition above about 8.5%, passing the limit was not always enough; inconclusive means no clear call, values can overlap the other calls
Mtb FBA inh: inhibitors of M. tuberculosis fructose-bisphosphate aldolase | P9WQA3 | purified M. tuberculosis FBA, fluorescence read-out | inhibition, % at 1 µM | actives 2.3% (n = 360,000);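 further: 0% = vehicle and 100% = reference inhibitor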
Target sequence (P9WQA3 whole entry, looked up): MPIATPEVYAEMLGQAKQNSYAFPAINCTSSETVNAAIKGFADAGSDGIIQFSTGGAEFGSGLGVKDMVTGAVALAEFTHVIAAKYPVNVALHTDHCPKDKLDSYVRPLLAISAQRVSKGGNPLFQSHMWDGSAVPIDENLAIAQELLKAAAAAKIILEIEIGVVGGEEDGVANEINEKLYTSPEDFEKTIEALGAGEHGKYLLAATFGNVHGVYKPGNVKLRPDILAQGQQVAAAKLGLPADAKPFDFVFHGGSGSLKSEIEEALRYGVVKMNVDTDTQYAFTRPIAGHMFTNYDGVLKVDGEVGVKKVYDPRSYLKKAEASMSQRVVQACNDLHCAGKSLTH
GDH-TPI counter-1: counter-screen for M. tuberculosis FBA inhibitors: GDH-TPI coupled enzymes; AID 588335; actives 1.2% (n = 360,000); GDH-TPI coupled enzyme counterscreen, NADH absorbance; inhibition, % at 4.8 µM; in the data active means inhibition above about 30%;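 further: 0% = DMSO wells and 100% = wells lacking the enzyme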
Rv3671c inh: inhibits the M. tuberculosis serine protease Rv3671c | P9WHR9 | inhibition, % at 5.96 µM | actives 0.048% (n = 320,000); in the data active means inhibition above about 38%;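 further: extracellular domain of Rv3671c used as enzyme; 0% = enzyme with DMSO and 100% = no enzyme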
Mtb bLac sens: beta-lactam sensitization of Mtb H37Rv; M. tuberculosis H37Rv growth with meropenem, percent inhibition; inhibition, % at 25 µM; actives 0.27% (n = 330,000); call rule not given here;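 further: growth measured after seven days incubation then overnight dye step; 0% = bacteria only wells and 100% = bacteria with antibiotic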
Mtb FBA inh conf: Mtb FBA inhibition, confirmed; shares compounds with Mtb FBA inh; purified M. tuberculosis FBA, fluorescence read-out; inhibition, % at 1 µM; actives 78% (n = 5,600);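 further: 0% = vehicle wells and 100% = reference inhibitor wells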
GDH-TPI counter-2: inhibits GDH-TPI coupling enzymes, flagging Mtb FBA hits | shares compounds with Mtb FBA inh | GDH-TPI coupled enzyme counterscreen, fluorescence | inhibition, % at 1 µM | actives 81% (n = 5,600) | AID 652141; in the data active means inhibition above about 10%
Active calls of the source: *; u = inconclusive; x = no result given; + = active, no number. Unless noted, no stated cut-off is given here; in the data, active means inhibition above about 27%; inactive means the rest.

SMILES | Mtb UGM inh | FadD28 binding | Mtb FBA inh | GDH-TPI counter-1 | Rv3671c inh | Mtb bLac sens | Mtb FBA inh conf | GDH-TPI counter-2
CN1OC[C@@H]2CN(Cc3ccccc3)[C@H](c3cccc(Oc4ccccc4)c3)C[C@@H]21 | x | -4.4 | -0.7 | 0.9 | x | x | x | x
CC(O)(c1cccc(F)c1)c1nc(/C=C/c2ccccc2)cs1 (stereo unspecified) | x | -5.0 | -1.1 | -9.7 | x | x | x | x
CCNC(=O)C1CCCN(C(=O)c2ccc(-c3ccccc3)cc2)CC1 (stereo unspecified) | x | -2.1 | 1.5 | 12.0 | x | x | x | x
CCOC(=O)c1cc2c(=O)n3ccccc3nc2n(CC2CCCO2)c1=NC(C)=O (stereo unspecified) | -0.4 | -1.1 | x | 17.6 | -13.6 | 7.9 | x | x
CC1=C(C(=O)Nc2cc(C(=O)N3CCN(c4cccc(C)c4C)CC3)ccc2C)SCCO1 | 1.3 | 0.5 | -0.8 | 3.1 | 4.6 | 9.8 | x | x
Cc1cc2oc(=O)cc(CN3CCN(c4ccc(Cl)c(Cl)c4)CC3)c2cc1Cl | x | -1.5 | 1.1 | x | x | x | x | x
CCc1ccc(-n2nc3cc(C)c(N)cc3n2)cc1 | 0.3 | -3.6 | 55.7* | 5.4 | -4.3 | 97.2 | 62.9* | 68.9*
O=C(O)c1cnc2ccccc2n1 | -1.9 | -1.4 | 33.5* | 5.2 | -2.5 | 5.0 | 61.7* | 43.3*
Cc1nn2c(=O)c(NC(=O)c3ccc(Cl)cc3)cnc2s1 | -2.1 | -0.9 | 65.0* | 6.9 | 4.2 | 2.6 | 43.8* | 28.4*
O=C(O)c1[nH]c2ccccc2c1NS(=O)(=O)Cc1ccccc1 | -1.0 | 0.4 | 60.5* | 8.2 | 2.4 | 6.3 | + | 174.4*
CCOC(=O)CCc1c(C)c2ccc(OC3CCCCC3=O)cc2oc1=O (stereo unspecified) | 1.2 | -0.7 | 109.5* | 4.7 | -7.6 | -5.8 | 150.9* | 132.2*
O=C(COC(=O)c1ccccc1C(=O)c1ccccc1)Nc1cccc([N+](=O)[O-])c1 | -2.9 | -0.5 | 55.2* | 5.2 | -3.9 | -6.2 | 85.4* | 74.3*
CC(Nc1cccc([N+](=O)[O-])c1)C(=O)Nc1ccc(S(=O)(=O)N2CCCC2)cc1 (stereo unspecified) | x | -5.8 | -2.6 | -2.8 | x | x | x | x
CCOC(=O)N1CCC2(CC1)CC(=O)c1c(ccc3oc(C(=O)O)c(C)c13)O2 | 2.2 | -1.7 | 81.5* | 26.7 | -5.8 | -9.5 | 33.3* | 30.1*
O=C(CCCN1C(=O)/C(=C\c2cccs2)SC1=S)Nc1cccc(C(=O)O)c1 | 5.7 | 0.0 | 0.8 | 13.2 | 1.8 | -0.6 | x | x
c1ccc(-c2ccc(-c3n(-c4ccccn4)c4ccccc4[n+]3-c3ccccn3)cc2)cc1 | x | -4.3 | 45.8* | 2.2 | x | x | 189.1* | 171.6*
Cc1ccc(/C=N/NC(=S)NCCc2ccccc2)s1 | -1.3 | -0.8 | 0.2 | 7.0 | 5.5 | 2.1 | x | x
Cn1c(=N)c(S(=O)(=O)c2ccccc2)cc2c(=O)n3ccccc3nc21 | 0.7 | -3.4 | 60.3* | -1.1 | -4.0 | -15.2 | 71.2* | 53.6*
O=c1cc(-c2c(F)c(F)c(F)c(F)c2F)oc2ccccc12 | -3.1 | -2.1 | -0.4 | 0.7 | 1.8 | 99.9 | x | x
Cc1ccc2oc(-c3cccc(NC(=O)c4ccccn4)c3)nc2c1 | 0.9 | -1.2 | 2.6 | 5.6 | -7.7 | 1.6 | x | x
COc1ccc(-c2ccc(CCC(=O)O)n2CC2CCCO2)cc1 (stereo unspecified) | 1.6 | 0.2 | 32.5* | 10.7 | -16.9 | -8.2 | + | 144.1*
O=C(NCC1CCCO1)C1c2ccccc2C(=O)N1C1CCCCCC1 (stereo unspecified) | -0.4 | -2.6 | 41.4* | -12.0 | -7.8 | -3.4 | 111.6* | 97.2*
COc1ccc(N(C(=O)c2snc(C(N)=O)c2N)C(C(=O)NCc2ccccc2)c2ccc(O)cc2)cc1 (stereo unspecified) | x | -4.6 | -5.8 | -1.1 | x | x | x | x
Cc1[nH]nc2c1C(c1ccc(F)cc1)C1=C(CC(C)(C)CC1=O)N2 (stereo unspecified) | -0.1 | -1.8 | 33.9* | 6.2 | 4.2 | -8.3 | 56.3* | 42.9*
COc1cc2c(cc1OC)CN(CC(=O)Nc1ccccc1C#N)CC2 | -1.3 | -4.8 | 64.7* | 0.8 | -2.4 | -2.9 | 155.8* | 175.6*
COc1cccc(OC)c1C(=O)Nc1nnc(-c2cccs2)s1 | -0.3 | -4.2 | 13.1 | 29.3 | -1.1 | 3.5 | x | x
C[C@@H](NC(=O)c1coc(=O)c(Br)c1)c1ccccc1 | -0.4 | 1.3 | 81.0* | 32.5* | 5.3 | 14.9 | 72.4* | 51.9*
